Bioassay records as filed in PubChem BioAssay.
A selection: hits, their analogues and other compounds. The true share with any hit is near 3.8%.
Nrf2 inh = Nrf2 qHTS screen for inhibitors; A549 ARE-Fluc reporter, luciferase luminescence, 18-24 h; Potency, µM (titrated, usually from 46 µM), actives largely listed as inhibitors; actives 2.1% (n = 360,000); also: nearly all actives have a fitted effect of over 60% in size
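Reporter: ARE-Fluc in A549. Exposure: 18-24 h, 37 °C, 5% CO2, 5% FBS OPTI-MEM. Readouts: fluorescent cytotoxicity (CellTiter-Fluor), then luminescent Nrf2 signal after BugLite.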
TGFb SMAD3 inh = qHTS for Inhibitors of TGF-b; HepG2 CAGA-GFP TGF-b/SMAD3 reporter, GFP fluorescence, 18 h; TGF-beta stimulated, 500 pg/mL final; Potency, µM (titrated, usually from 46.1 µM), actives largely listed as inhibitors; actives 1.2% (n = 410,000); also: nearly all actives have a fitted effect of over 65% in size
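Cell-based qHTS in HEPG2 carrying a CAGA-GFP Smad reporter; compounds added before 500 pg/mL final TGF-beta, 18 h incubation at 37 degrees C, GFP fluorescence quantified per cell by imaging cytometry.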
HepG2 viability = qHTS for Inhibitors of TGF-b: Cytotox Counterscreen. HepG2 CAGA-GFP viability, ATP luminescence, 18 h. Potency, µM (doses to about 46.1 µM), usual class: cytotoxic. actives 0.76% (n = 410,000). AID 588856, 2011
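HepG2 CAGA-GFP cells (1000/well, DMEM with 1% FBS) received compound, then TGF-beta at 500 pg/mL final, and were incubated 18 hours at 37 degrees C. Viability was read by CellTiter-Glo luminescence. Media-only wells were set as complete cell-killing and DMSO as no toxicity.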
ATXN2 expr inh = Primary qHTS for Inhibitors of ATXN expression; HEK-293 ATXN2-luciferase reporter, luminescence, 24 h; Potency, µM (titrated, usually from 57 µM), most hits filed as inhibitors; actives 0.72% (n = 360,000); also: nearly all actives have a fitted effect of over 55% in size
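qHTS (up to 57 uM final) was run with 24 h compound exposure of reporter cells at 37 °C. Each well was multiplexed: SteadyGlo luminescence measured ATXN2-luciferase expression after a fluorogenic Gly-Phe-AFC viability readout (25 uM final).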
A549 tox = Nrf2 qHTS screen for inhibitors: counterscreen for cytotoxicity | AID 504648, 2011 | Potency, µM (top dose mostly 46 µM), usual class: inhibitors | A549 ARE-Fluc cells, CellTiter-Fluor viability, 18-24 h | actives 0.16% (n = 390,000)
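A549 ARE-Fluc cells in 5% FBS OPTI-MEM, 5000 cells/well, rested 2 h then exposed to compounds in concentration-response for 18-24 h at 37 °C. Viability by CellTiter-Fluor fluorescence (Ex 405/Em 525) after 30 min; luciferase luminescence (BugLite, 15 min, RT) read afterwards.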
S2 tox = Viability Counterscreen for Primary qHTS for Inhibitors of ATXN expression; Potency, µM (highest dose often 56.7 µM), hits mostly cytotoxic; actives 0.49% (n = 400,000); S2 cells (HEK-293 line with an ATXN2-luciferase reporter) viability, CellTiter-Fluor protease fluorescence, 24 h; also: nearly all actives have a fitted effect of over 40% in size
Of the large screens only hits and unclear results are named; the others gave an inactive call; ! = a repeat was not active. Calls follow the shape of the dose curve; as a rule, active = well fitted curve in the direction sought with a large enough effect; inconclusive = small, poorly fitted or top-dose-only effect, or another doubt; inactive = no such curve, though single readings can be large; an effect the other way counts as inactive or inconclusive.

O=C(N/N=C/c1ccc(O)cc1)c1ccc(COc2cc(Cl)ccc2Cl)o1	TGFb SMAD3 inh inconclusive, A549 tox inconclusive (no result: Nrf2 inh)
COc1ccc(C(=O)n2cnc3ccccc32)cc1	none
O=C(C1CCCN(c2ncnc3c2nc2n3CCCCC2)C1)N1CCN(c2cccc(Cl)c2)CC1 (stereo unspecified)	TGFb SMAD3 inh 11µM, S2 tox 14µM (no result: ATXN2 expr inh)
O=C(CCC1N=C2c3ccccc3N=C(SCc3cccc(Cl)c3)N2C1=O)NCc1ccco1 (stereo unspecified)	none
CN(Cc1ccccc1)CC(O)COc1ccc(CNCc2ccc(Cl)s2)cc1 (stereo unspecified)	Nrf2 inh inconclusive, TGFb SMAD3 inh 13µM, ATXN2 expr inh inconclusive, S2 tox inconclusive
Cc1ccc(-c2csc3ncnc(Sc4nnc(CN5CCCCCC5=O)o4)c23)cc1	Nrf2 inh 15µM, ATXN2 expr inh 28µM, A549 tox inconclusive (no result: S2 tox)
CC1Nc2ccccc2C(=O)N1NS(=O)(=O)c1ccccc1 (stereo unspecified)	none
Cc1cccc(NC(=O)COC(=O)c2ccccc2-c2nc3ccccc3s2)c1C	TGFb SMAD3 inh inconclusive
Cc1ccc(S(=O)(=O)Nc2ccc3c(c2)CC(=O)N([C@H](C)CO)C[C@@H](C)[C@H](CN(C)Cc2ccc(-c4ccccc4)cc2)O3)cc1	Nrf2 inh inconclusive, TGFb SMAD3 inh 11µM, ATXN2 expr inh inconclusive, S2 tox 22µM
CCS(=O)(=O)N1CCc2cc(C(=O)NC(C)c3ccccc3)ccc21 (stereo unspecified)	TGFb SMAD3 inh inconclusive
COc1ccc(C(=O)Nc2cc(C)nn2-c2ccc(C)cc2)cc1	S2 tox inconclusive
O=C(Nc1ccc(S(=O)(=O)C(F)F)cc1)c1ccc2c(=O)n3c(nc2c1)CCC3	Nrf2 inh 15µM
CC(=O)C1=C(C)OC(N)=C(C#N)C1c1cc([N+](=O)[O-])ccc1Cl (stereo unspecified)	TGFb SMAD3 inh inconclusive, HepG2 viability 6.31µM
COc1cc(CCC(=O)Nc2ccc(Br)c(C(F)(F)F)c2)cc(OC)c1OC	Nrf2 inh inconclusive, TGFb SMAD3 inh 15.8µM
NC(=O)c1ncn([C@@H]2O[C@H](CO)[C@@H](O)[C@@H]2O)c1N	none (no result: Nrf2 inh, TGFb SMAD3 inh, HepG2 viability, A549 tox, S2 tox)
COc1ccccc1/C=N/OCc1ccc(C#N)cc1	Nrf2 inh 18µM
Cc1ccc(-c2noc(CNS(=O)(=O)c3ccccc3)n2)cc1	none
CC(C)(C)c1cc(C(=O)NNC(=O)Nc2ccccc2)n(Cc2ccccc2)n1	Nrf2 inh inconclusive, S2 tox inconclusive (no result: ATXN2 expr inh)
CCOc1ncccc1C(=O)Nc1cc(S(=O)(=O)N2CCCCC2)ccc1Cl	none
C=CCn1c(SC(F)F)nc2scc(-c3ccco3)c2c1=O	Nrf2 inh inconclusive, TGFb SMAD3 inh 10µM
CSc1ncc(C(=O)Nc2cccc(C)c2C)c(C)n1	none
COc1ccc(-c2nc3cc(C(C)C)ccc3o2)cc1NC(=O)c1ccccc1[N+](=O)[O-]	Nrf2 inh inconclusive, S2 tox inconclusive
CCOC(=O)/C(=C\c1ccc([N+](=O)[O-])o1)NC(=O)c1ccccc1	Nrf2 inh inconclusive, TGFb SMAD3 inh inconclusive, HepG2 viability 11µM, A549 tox inconclusive, S2 tox inconclusive
O=C(NCCc1ccccn1)C1CCCN1S(=O)(=O)c1ccc(Cl)cc1 (stereo unspecified)	none
CCCn1c(SCC(=O)N2N=C3/C(=C/c4ccc(OC)cc4)CCCC3C2c2ccc(OC)cc2)n[nH]c1=O (stereo unspecified)	Nrf2 inh inconclusive, TGFb SMAD3 inh 13µM, ATXN2 expr inh inconclusive (no result: S2 tox)
O=C(NCc1ccco1)c1ccc(CS(=O)Cc2ccc(Cl)cc2)o1 (stereo unspecified)	S2 tox inconclusive
Cc1ccc(-n2c(O)c(C=NCc3ccccn3)c3ccccc3c2=O)cc1C	Nrf2 inh 10.3µM (no result: ATXN2 expr inh)
CCN(C(=O)Cn1c(C(=O)OC)cc2oc3ccccc3c21)c1cccc(C)c1	Nrf2 inh inconclusive, TGFb SMAD3 inh inconclusive, ATXN2 expr inh inconclusive
CN(C)S(=O)(=O)c1ccc2nc(NC(=O)c3cccnc3)sc2c1	Nrf2 inh inconclusive
